What was measured:
Test in all cases: PBM binding z-score (relative to random genomic background probes); higher = stronger binding; sequences stand for … in GC…GCGATTGACAGCGTAGAATGAAGG
[1] = tested on: RARb homodimer (NR concentration 270 nM)
Outline: (§1)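 Regression normalization was applied to scanned fluorescence from custom Agilent 4×180K protein-binding microarrays. Before scanning, arrays were incubated 1 h with ligand-free nuclear receptor dimers, and binding was detected with antibodies against each partner (one per run). Binding z-scores use the random background probes as reference.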

[2] = tested on: RARg:RXRa (NR concentration 270 nM, RXRa partner concentration 90 nM)
Outline: as §1

[3] = tested on: RARg homodimer (NR concentration 270 nM)
Outline: as §1

[4] = tested on: RXRa DBDmut IVT, anti-RXR (DBD mutation: RXRa K156A/R161A, NR concentration 90 nM)
Outline: as §1

[5] = tested on: RXRa homodimer (NR concentration 180 nM)
Outline: as §1

[6] = tested on: THRa:RXRa (NR concentration 90 nM, RXRa partner concentration 90 nM)
Outline: as §1

[7] = tested on: THRa homodimer (NR concentration 90 nM)
Outline: as §1

[8] = tested on: VDR homodimer (NR concentration 270 nM)
Outline: as §1

Sequence: CCTAGCGGGCCAATCTGGGTCACTCAAGGCTTGA
- PBM binding z-score [1]: 2.14
- PBM binding z-score [2]: 0.91
- PBM binding z-score [3]: 0.984
- PBM binding z-score [4]: -0.4
- PBM binding z-score [5]: 0.724
- PBM binding z-score [6]: 3.59
- PBM binding z-score [7]: 0.327
- PBM binding z-score [8]: -0.159

Sequence: CCTACTGGGCCAAGGTTATTGATCAGTCAAAGCA
- PBM binding z-score [1]: 0.487
- PBM binding z-score [2]: 0.504
- PBM binding z-score [3]: 0.249
- PBM binding z-score [4]: -0.428
- PBM binding z-score [5]: 0.318
- PBM binding z-score [6]: 0.787
- PBM binding z-score [7]: 0.234
- PBM binding z-score [8]: -0.0593

Sequence: ACTAGCAGGCCAAGGGTCAATCAAGATTAGTCCG
- PBM binding z-score [1]: 3.46
- PBM binding z-score [2]: 4.36
- PBM binding z-score [3]: 3.8
- PBM binding z-score [4]: 0.567
- PBM binding z-score [5]: 4.62
- PBM binding z-score [6]: 2.76
- PBM binding z-score [7]: -0.086
- PBM binding z-score [8]: 0.551

Sequence: GCTAGCAGGCCATTTGGGTCACTGAATGACGGGC
- PBM binding z-score [1]: 1.94
- PBM binding z-score [2]: 0.989
- PBM binding z-score [3]: 1.4
- PBM binding z-score [4]: 0.125
- PBM binding z-score [5]: 0.735
- PBM binding z-score [6]: 1.95
- PBM binding z-score [7]: 0.65
- PBM binding z-score [8]: 0.43

Sequence: TCTTGAAGATCAATAGAGGTTAAGAAAGTGCGCT
- PBM binding z-score [1]: 1.17
- PBM binding z-score [2]: 0.73
- PBM binding z-score [3]: 0.205
- PBM binding z-score [4]: 0.671
- PBM binding z-score [5]: 1.49
- PBM binding z-score [6]: 2.53
- PBM binding z-score [7]: -0.674
- PBM binding z-score [8]: -0.178

Sequence: AGAACGAGGGCAATGAGTTGATGGCACGGGTGGC
- PBM binding z-score [1]: 1.11
- PBM binding z-score [2]: 0.928
- PBM binding z-score [3]: 1.54
- PBM binding z-score [4]: 1.36
- PBM binding z-score [5]: 0.636
- PBM binding z-score [6]: 0.857
- PBM binding z-score [7]: -0.205
- PBM binding z-score [8]: 2.62

Sequence: CCTTACGGGTCACGAGGTTATGGCACGACGAGCG
- PBM binding z-score [1]: 3.8
- PBM binding z-score [2]: 6.05
- PBM binding z-score [3]: 5.55
- PBM binding z-score [4]: 1.3
- PBM binding z-score [5]: 6.91
- PBM binding z-score [6]: 3.72
- PBM binding z-score [7]: 1.19
- PBM binding z-score [8]: 1.71

Sequence: AGAACGAGGGCACGCTGAGTTCATAGCAGAGTAG
- PBM binding z-score [1]: 2.79
- PBM binding z-score [2]: 4.31
- PBM binding z-score [3]: 3.34
- PBM binding z-score [4]: 3.17
- PBM binding z-score [5]: 3.08
- PBM binding z-score [6]: 3.31
- PBM binding z-score [7]: 0.849
- PBM binding z-score [8]: 7.01

Sequence: AATACATGGTCACTAGGCCAGAGTAGGTACGAAT
- PBM binding z-score [1]: 0.707
- PBM binding z-score [2]: 0.578
- PBM binding z-score [3]: 1.01
- PBM binding z-score [4]: -0.405
- PBM binding z-score [5]: 0.58
- PBM binding z-score [6]: -0.00579
- PBM binding z-score [7]: -0.302
- PBM binding z-score [8]: 0.15

Sequence: ACTAGTTGGTCAGCTGAGGTCACATACAATTCGG
- PBM binding z-score [1]: 4.32
- PBM binding z-score [2]: 3.83
- PBM binding z-score [3]: 3.84
- PBM binding z-score [4]: 1.5
- PBM binding z-score [5]: 3.53
- PBM binding z-score [6]: 4.98
- PBM binding z-score [7]: 4.72
- PBM binding z-score [8]: 3.28

Sequence: CGTCCAAGATCAATGCTAGGTCAGTGAAAGCATT
- PBM binding z-score [1]: 2.31
- PBM binding z-score [2]: 1.93
- PBM binding z-score [3]: 1.33
- PBM binding z-score [4]: 0.097
- PBM binding z-score [5]: 0.272
- PBM binding z-score [6]: 1.75
- PBM binding z-score [7]: 0.486
- PBM binding z-score [8]: 0.299

Sequence: TCATATAGGTAAATGCTAAGTGAAAGTCCGATCT
- PBM binding z-score [1]: 0.0173
- PBM binding z-score [2]: 0.4
- PBM binding z-score [3]: 0.337
- PBM binding z-score [4]: 1.68
- PBM binding z-score [5]: 0.615
- PBM binding z-score [6]: 0.0115
- PBM binding z-score [7]: -0.264
- PBM binding z-score [8]: 0.0364

Sequence: ATCTCTAGGAAACAAGTTCAGTGAAAGAGAGGAC
- PBM binding z-score [1]: 1.32
- PBM binding z-score [2]: 1
- PBM binding z-score [3]: 0.918
- PBM binding z-score [4]: 0.688
- PBM binding z-score [5]: 0.725
- PBM binding z-score [6]: 0.835
- PBM binding z-score [7]: 0.164
- PBM binding z-score [8]: 2.27

Sequence: CCGACTGGGGCAGAACGGTTACCATACCATCCGG
- PBM binding z-score [1]: 0.0428
- PBM binding z-score [2]: -0.0938
- PBM binding z-score [3]: 0.284
- PBM binding z-score [4]: -1.04
- PBM binding z-score [5]: -0.293
- PBM binding z-score [6]: -0.413
- PBM binding z-score [7]: -0.791
- PBM binding z-score [8]: -0.33

Sequence: CCTTACGGGACACTCCAGGTTATAGCATCGGAGT
- PBM binding z-score [1]: 0.585
- PBM binding z-score [2]: 0.478
- PBM binding z-score [3]: 0.691
- PBM binding z-score [4]: 0.129
- PBM binding z-score [5]: 0.276
- PBM binding z-score [6]: 1.84
- PBM binding z-score [7]: 0.457
- PBM binding z-score [8]: 0.239

Sequence: TTACCAAGGTGAGCTGAGGTGGTTGATCCAACTC
- PBM binding z-score [1]: -0.15
- PBM binding z-score [2]: 0.00376
- PBM binding z-score [3]: -0.00239
- PBM binding z-score [4]: -0.813
- PBM binding z-score [5]: 0.0948
- PBM binding z-score [6]: 2.98
- PBM binding z-score [7]: -0.0561
- PBM binding z-score [8]: -0.641

Sequence: TCGAGTAGGTTAGGGGCCTTCAGAATGGCGTCGA
- PBM binding z-score [1]: -0.137
- PBM binding z-score [2]: -0.483
- PBM binding z-score [3]: -0.763
- PBM binding z-score [4]: -0.0601
- PBM binding z-score [5]: -0.143
- PBM binding z-score [6]: -0.36
- PBM binding z-score [7]: -0.629
- PBM binding z-score [8]: -0.468

Sequence: CGAACTGGGTCAGAACAGGACAGTGAAGGATGAT
- PBM binding z-score [1]: 1.53
- PBM binding z-score [2]: 1.84
- PBM binding z-score [3]: 2.27
- PBM binding z-score [4]: 0.00591
- PBM binding z-score [5]: 1.26
- PBM binding z-score [6]: 3.55
- PBM binding z-score [7]: -0.0909
- PBM binding z-score [8]: 0.0814

Sequence: TAGCCTAGGTCAGATCGGGCAAGTATACGCTATA
- PBM binding z-score [1]: 2.01
- PBM binding z-score [2]: 2.85
- PBM binding z-score [3]: 3.43
- PBM binding z-score [4]: -0.344
- PBM binding z-score [5]: 1.29
- PBM binding z-score [6]: 2.98
- PBM binding z-score [7]: -0.283
- PBM binding z-score [8]: -0.339

Sequence: TCTATTAGTTGAAGGTCAACCGACGAGTCCGTTT
- PBM binding z-score [1]: 4.21
- PBM binding z-score [2]: 4.22
- PBM binding z-score [3]: 4.39
- PBM binding z-score [4]: 2.25
- PBM binding z-score [5]: 4.15
- PBM binding z-score [6]: 3.13
- PBM binding z-score [7]: 1.93
- PBM binding z-score [8]: 3.45

Sequence: TCTGCTAGGTCAACGAGGGTCAGCTAATCTGCTA
- PBM binding z-score [1]: 4.57
- PBM binding z-score [2]: 5.29
- PBM binding z-score [3]: 6.13
- PBM binding z-score [4]: 1.47
- PBM binding z-score [5]: 3.94
- PBM binding z-score [6]: 4.76
- PBM binding z-score [7]: 1.14
- PBM binding z-score [8]: 0.552

Sequence: GATACAGGGTCAGCTAGAGGCCAGAGTGTGGAAA
- PBM binding z-score [1]: 3.67
- PBM binding z-score [2]: 6.74
- PBM binding z-score [3]: 4.74
- PBM binding z-score [4]: 1.34
- PBM binding z-score [5]: 4.41
- PBM binding z-score [6]: 3.15
- PBM binding z-score [7]: 0.703
- PBM binding z-score [8]: 0.787

Sequence: GGAACGAGGCCAAAGTTGATAGCATCTGTCGACG
- PBM binding z-score [1]: 0.373
- PBM binding z-score [2]: 0.787
- PBM binding z-score [3]: 0.688
- PBM binding z-score [4]: 0.917
- PBM binding z-score [5]: 0.814
- PBM binding z-score [6]: 0.667
- PBM binding z-score [7]: -0.899
- PBM binding z-score [8]: -0.181

Sequence: AGCATGAGGTTATACGTAGATCAGGGAAGAAAGT
- PBM binding z-score [1]: 0.998
- PBM binding z-score [2]: 1.64
- PBM binding z-score [3]: 1.3
- PBM binding z-score [4]: 1.63
- PBM binding z-score [5]: 1.8
- PBM binding z-score [6]: 2.11
- PBM binding z-score [7]: 0.665
- PBM binding z-score [8]: 0.812

Sequence: CAAACTAGGTCACGATAGGTCAAAGTCGAATGAC
- PBM binding z-score [1]: 4.88
- PBM binding z-score [2]: 6.44
- PBM binding z-score [3]: 6.71
- PBM binding z-score [4]: 2.13
- PBM binding z-score [5]: 5.99
- PBM binding z-score [6]: 4.65
- PBM binding z-score [7]: 2.39
- PBM binding z-score [8]: 2.02

Sequence: TTACCCAGGTGAGCTGAGGTCGTTGATCCAACTC
- PBM binding z-score [1]: 1.17
- PBM binding z-score [2]: 0.816
- PBM binding z-score [3]: 0.509
- PBM binding z-score [4]: -0.172
- PBM binding z-score [5]: 1.19
- PBM binding z-score [6]: 4.32
- PBM binding z-score [7]: 1.8
- PBM binding z-score [8]: 2.27

Sequence: GCTAGTTGGTCAGTAAAAGGTCACATACCGGTCG
- PBM binding z-score [1]: 5.15
- PBM binding z-score [2]: 5.2
- PBM binding z-score [3]: 4.75
- PBM binding z-score [4]: 0.819
- PBM binding z-score [5]: 4.95
- PBM binding z-score [6]: 3.52
- PBM binding z-score [7]: 1.86
- PBM binding z-score [8]: 1.74

Sequence: TCATATAGGTAATACAGGTAAAAGTCGGCATCTA
- PBM binding z-score [1]: -0.0506
- PBM binding z-score [2]: 0.506
- PBM binding z-score [3]: 0.536
- PBM binding z-score [4]: 1.9
- PBM binding z-score [5]: 1.21
- PBM binding z-score [6]: 0.497
- PBM binding z-score [7]: 0.159
- PBM binding z-score [8]: 0.0521

From the supplement of paper PMC6555819
